# The whole screen tested about 5,500 compounds, of which about 2,000 (36%) were called active. Inconclusive results (about 18%) are left out. The list shows a part of the results. Unmarked numbers belong to inactive results. Rule as the data show it: active = normalized growth mostly below about 0.91 (no sharp cut-off); inconclusive = no clear call, values can overlap the other calls; inactive = mostly above about 0.92.
# Assay: chemical genetic growth profiling, strain panel (AID 1159580);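 also: tested at 20 µM; growth read once vehicle control cultures reached saturation at 30 °C; 1 = growth at the plate median or of vehicle wells; lower values mean less growth of the strain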
# Details: S. cerevisiae deletion strains, growth OD
# [1] = locus YAL013W, strain DEP1, hits give low values
# [2] = locus YBR229C, strain ROT2, hits give low values
# [3] = locus YDL101C, strain DUN1, hits give low values
# [4] = locus YDL134C, strain PPH21, hits give low values
# [5] = locus YDR150W, strain NUM1, hits give low values
# [6] = locus YEL061C, strain CIN8, hits give low values
# [7] = locus YGR078C, strain PAC10, hits give low values
# [8] = locus YHR030C, strain SLT2, hits give low values
# [9] = locus YHR087W, strain rtc3, hits give low values
# [10] = locus YJL187C, strain SWE1, hits give low values
# [11] = locus YJR043C, strain POL32, hits give low values
# [12] = locus YJR075W, strain HOC1, hits give low values
# [13] = locus YLR039C, strain RIC1, hits give low values
# [14] = locus YLR058C, strain SHM2 (second series), hits give low values
# [15] = locus YLR085C, strain ARP6, hits give low values
# [16] = locus YLR262C, strain YPT6, hits give low values
# [17] = locus YML094W, strain GIM5, hits give low values
# [18] = locus YMR219W, strain ESC1, hits give low values
# [19] = locus YMR263W, strain SAP30, hits give low values
# [20] = locus YNL153C, strain GIM3, hits give low values
# [21] = locus YNL298W, strain CLA4 (second series), hits give low values
# [22] = locus YNL322C, strain KRE1, hits give low values
# [23] = locus YNR030W, strain Alg12, hits give low values
# [24] = locus YPL055C, strain LGE1, hits give low values
# [25] = locus YPL241C, strain CIN2, hits give low values
# [26] = locus YPR135W, strain CTF4, hits give low values
smiles,measurement,setting,value
O=C1C2C3C=CC(C3)C2C(=O)N1c1ccc(F)c(F)c1 (stereo unspecified),normalized growth,[1],1.01
same,normalized growth,[2],1.03
same,normalized growth,"locus YCL061C, strain MRC1, hits give low values",0.986
same,normalized growth,[3],0.993
same,normalized growth,[4],0.999
same,normalized growth,[5],0.997
same,normalized growth,[6],1.03
same,normalized growth,[7],0.994
same,normalized growth,[8],1.01
same,normalized growth,[9],0.995
same,normalized growth,[10],1.01
same,normalized growth,[11],0.957
same,normalized growth,[12],1.01
same,normalized growth,"locus YKL190W, strain CNB1, hits give low values",0.99
same,normalized growth,[13],0.995
same,normalized growth,[14],0.981
same,normalized growth,[15],1.06
same,normalized growth,[16],0.992
same,normalized growth,[17],1.01
same,normalized growth,[18],1
same,normalized growth,[19],1
same,normalized growth,[20],0.983
same,normalized growth,[21],0.982
same,normalized growth,[22],1.02
same,normalized growth,[23],1.02
same,normalized growth,[24],1.06
same,normalized growth,[25],0.994
same,normalized growth,[26],0.975
CC1=CC(=O)N(c2ccc(OC(F)(F)F)cc2)C1=O,normalized growth,"locus YAR019C, strain CDC15, hits give low values",0.852 (active)
same,normalized growth,"locus YBL105C, strain PKC1, hits give low values",0.873 (active)
same,normalized growth,"locus YBR135W, strain CKS1, hits give low values",0.857 (active)
same,normalized growth,"locus YBR136W, strain MEC1, hits give low values",0.87 (active)
same,normalized growth,"locus YBR160W, strain CDC28, hits give low values",0.873 (active)
same,normalized growth,"locus YDL017W, strain CDC7, hits give low values",0.872 (active)
same,normalized growth,"locus YDL028C, strain MPS1, hits give low values",0.857 (active)
same,normalized growth,[3],0.869 (active)
same,normalized growth,"locus YDL108W, strain KIN28, hits give low values",0.868 (active)
same,normalized growth,"locus YDL132W, strain cdc53, hits give low values",0.847 (active)
same,normalized growth,"locus YDL214C, strain PRR2, hits give low values",0.467 (active)
same,normalized growth,"locus YDR052C, strain DBF4, hits give low values",0.883 (active)
same,normalized growth,"locus YDR054C, strain cdc34, hits give low values",0.853 (active)
same,normalized growth,"locus YDR226W, strain ADK1, hits give low values",0.862 (active)
same,normalized growth,"locus YDR477W, strain SNF1, hits give low values",0.377 (active)
same,normalized growth,"locus YER123W, strain YCK3, hits give low values",0.281 (active)
same,normalized growth,"locus YER133W, strain GLC7, hits give low values",0.339 (active)
same,normalized growth,"locus YFL009W, strain cdc4, hits give low values",0.849 (active)
same,normalized growth,"locus YFL029C, strain CAK1, hits give low values",0.837 (active)
same,normalized growth,"locus YFR003C, strain YPI1, hits give low values",0.878 (active)
same,normalized growth,"locus YFR019W, strain FAB1, hits give low values",0.512 (active)
same,normalized growth,"locus YFR028C, strain CDC14, hits give low values",0.865 (active)
same,normalized growth,"locus YGR040W, strain KSS1, hits give low values",0.384 (active)
same,normalized growth,"locus YGR052W, strain FMP48, hits give low values",0.421 (active)
same,normalized growth,"locus YGR092W, strain DBF2, hits give low values",0.217 (active)
same,normalized growth,[8],0.283 (active)
same,normalized growth,"locus YHR079C, strain IRE1, hits give low values",0.35 (active)
same,normalized growth,"locus YHR082C, strain KSP1, hits give low values",0.316 (active)
same,normalized growth,"locus YHR205W, strain SCH9, hits give low values",0.331 (active)
same,normalized growth,"locus YIL147C, strain SLN1, hits give low values",0.873 (active)
same,normalized growth,"locus YJL095W, strain BCK1, hits give low values",0.302 (active)
same,normalized growth,"locus YJL128C, strain PBS2, hits give low values",0.9
same,normalized growth,"locus YJL157C, strain FAR1, hits give low values",0.487 (active)
same,normalized growth,"locus YJR016C, strain ILV3, hits give low values",0.862 (active)
same,normalized growth,"locus YJR066W, strain TOR1 (second series), hits give low values",0.39 (active)
same,normalized growth,"locus YJR066W, strain TOR1, hits give low values",0.272 (active)
same,normalized growth,"locus YKL048C, strain ELM1, hits give low values",0.556 (active)
same,normalized growth,"locus YKL067W, strain YNK1, hits give low values",0.509 (active)
same,normalized growth,"locus YKL101W, strain HSL1, hits give low values",0.494 (active)
same,normalized growth,"locus YKL193C, strain SDS22, hits give low values",0.863 (active)
same,normalized growth,"locus YKL203C, strain TOR2, hits give low values",0.382 (active)
same,normalized growth,"locus YLR113W, strain HOG1, hits give low values",0.336 (active)
same,normalized growth,"locus YLR133W, strain CKI1, hits give low values",0.531 (active)
same,normalized growth,"locus YLR403W, strain SFP1, hits give low values",0.326 (active)
same,normalized growth,"locus YML070W, strain DAK1, hits give low values",0.401 (active)
same,normalized growth,"locus YMR001C, strain CDC5, hits give low values",0.854 (active)
same,normalized growth,"locus YMR205C, strain PFK2 (second series), hits give low values",0.563 (active)
same,normalized growth,"locus YMR277W, strain FCP1, hits give low values",0.868 (active)
same,normalized growth,"locus YNL006W, strain LST8, hits give low values",0.885 (active)
same,normalized growth,"locus YNL020C, strain ARK1, hits give low values",0.558 (active)
same,normalized growth,"locus YNL161W, strain CBK1, hits give low values",0.865 (active)
same,normalized growth,"locus YNL183C, strain NPR1, hits give low values",0.201 (active)
same,normalized growth,"locus YNL207W, strain RIO2, hits give low values",0.847 (active)
same,normalized growth,"locus YNL222W, strain SSU72, hits give low values",0.864 (active)
same,normalized growth,"locus YNL307C, strain MCK1 (second series), hits give low values",0.413 (active)
same,normalized growth,"locus YOL078W, strain AVO1, hits give low values",0.858 (active)
same,normalized growth,"locus YOL136C, strain PFK27, hits give low values",0.436 (active)
same,normalized growth,"locus YOR061W, strain CKA2, hits give low values",0.576 (active)
same,normalized growth,"locus YOR119C, strain RIO1, hits give low values",0.384 (active)
same,normalized growth,"locus YOR231W, strain MKK1, hits give low values",0.4 (active)
same,normalized growth,"locus YOR329C, strain SCD5, hits give low values",0.869 (active)
same,normalized growth,"locus YPL031C, strain PHO85, hits give low values",0.311 (active)
same,normalized growth,"locus YPL153C, strain RAD53, hits give low values",0.372 (active)
same,normalized growth,"locus YPL204W, strain HRR25, hits give low values",0.391 (active)
same,normalized growth,"locus YPL209C, strain IPL1, hits give low values",0.862 (active)
same,normalized growth,"locus YPL256C, strain CLN2, hits give low values",0.33 (active)
same,normalized growth,"locus YPR025C, strain CCL1, hits give low values",0.855 (active)
same,normalized growth,"locus YPR106W, strain ISR1, hits give low values",0.901
same,normalized growth,"locus YPR111W, strain DBF20, hits give low values",0.907
same,normalized growth,"strain NNK1, hits give low values",0.893
same,normalized growth,"strain TSCII, hits give low values",0.859 (active)
O=C1CSCC(=O)N1c1ccc(F)c(Cl)c1,normalized growth,[1],0.993
same,normalized growth,[2],0.994
same,normalized growth,[3],1
same,normalized growth,[4],0.99
same,normalized growth,[5],0.935
same,normalized growth,[6],0.984
same,normalized growth,[7],0.994
same,normalized growth,"locus YGR229C, strain SMI1, hits give low values",0.985
same,normalized growth,[8],0.996
same,normalized growth,[9],0.981
same,normalized growth,[10],1
same,normalized growth,[11],0.925
same,normalized growth,[12],0.989
same,normalized growth,[13],1.02
same,normalized growth,[14],1
same,normalized growth,[15],0.978
same,normalized growth,[16],0.995
same,normalized growth,[17],0.992
same,normalized growth,[18],1
same,normalized growth,[19],0.994
same,normalized growth,[20],0.997
same,normalized growth,[21],0.998
same,normalized growth,[22],0.979
same,normalized growth,[23],0.281 (active)
same,normalized growth,[24],0.97
same,normalized growth,[25],0.378 (active)
same,normalized growth,[26],1
